MITF act: activators of MITF-driven TRPM1 promoter activity in SK-MEL-5 cells; activation, % at 12.5 µM; 300,000 compounds, 0.75% hits; AID 588334; SK-MEL-5 TRPM1-promoter luciferase, 24 h; % of positive control, neutral wells = 0;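 active = mean activation of at least 80% with every replicate also reaching 80%; inconclusive = mean reaches 80% but some replicate falls short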;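 also: 0% = neutral control wells and 100% = parthenolide positive control wells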
APOBEC3A inh: blocks human APOBEC3A ssDNA deamination; P31941; recombinant A3A, FAM/TAMRA ssDNA deamination fluorescence; inhibition, % at 20 µM; 330,000 compounds, 0.41% hits; AID 493011;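 active = at least 40% inhibition at 20 µM here, with at most 30% in a related deaminase screen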;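 also: plate controls were A3A with DMSO for no effect and wells lacking A3A enzyme for full effect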
Target sequence (P31941 whole entry, looked up): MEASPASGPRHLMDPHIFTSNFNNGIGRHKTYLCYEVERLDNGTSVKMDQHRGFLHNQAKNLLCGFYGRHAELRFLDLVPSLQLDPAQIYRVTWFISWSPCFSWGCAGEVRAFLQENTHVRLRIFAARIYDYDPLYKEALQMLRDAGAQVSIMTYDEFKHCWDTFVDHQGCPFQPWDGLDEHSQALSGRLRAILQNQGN
APOBEC3G inh: blocks human APOBEC3G single-stranded DNA deamination | Q9HC16 | recombinant A3G, ssDNA deamination FAM/TAMRA fluorescence | inhibition, % at 20 µM | 330,000 compounds, 0.28% hits | AID 493012;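 active = inhibition of at least 40% at 20 µM, with no more than 30% in the related APOBEC3A deaminase screen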;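 also: plate controls were DMSO wells with A3G for no effect and wells lacking A3G enzyme for full effect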
esBAF inh: SWI/SNF esBAF complex inhibition | mouse ES cells, Bmi1-luciferase knock-in reporter, 24 h; 100% = twice the neutral-well signal | reporter increase, % at 12.5 µM | 350,000 compounds, 2% hits | AID 602393; in the data active = activation above about 40%; inconclusive = no clear call, values can overlap the other calls;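 also: 0% = median of the plate's neutral control wells and 100% = double that signal; a rise in the Bmi1 reporter signal indicates esBAF inhibition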
Wnt bcat act: Wnt/beta-catenin pathway activation. Wnt/beta-catenin reporter cell assay, activator, plate reader. activation, % at 9.35 µM. 300,000 compounds, 1.2% hits. AID 743398; in the data active = activation above about 30%, passing the limit was not always enough; inconclusive = no clear call, values can overlap the other calls;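 also: 0% = neutral control wells and 100% = positive control wells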
PHOSPHO1 block: blocks human PHOSPHO1 phosphatase activity. recombinant PHOSPHO1, absorbance phosphatase assay. inhibition, % at 13.3 µM. 290,000 compounds, 1.1% hits; in the data active = inhibition above about 60%
Target sequence (Q8TCT1 whole entry, looked up): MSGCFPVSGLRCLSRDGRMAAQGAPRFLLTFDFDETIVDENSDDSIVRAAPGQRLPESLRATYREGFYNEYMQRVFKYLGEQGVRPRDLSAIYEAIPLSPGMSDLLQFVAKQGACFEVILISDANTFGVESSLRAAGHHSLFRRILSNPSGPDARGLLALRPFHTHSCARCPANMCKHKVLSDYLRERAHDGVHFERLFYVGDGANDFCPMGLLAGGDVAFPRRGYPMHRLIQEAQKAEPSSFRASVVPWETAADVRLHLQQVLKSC
Starred values were filed as active, the others as inactive; ? = inconclusive; · = no result given. This is a sample that favours compounds with a hit; in the whole collection about 3.6% have one here.

SMILES | MITF act | APOBEC3A inh | APOBEC3G inh | esBAF inh | Wnt bcat act | PHOSPHO1 block
O=C(Nc1cccc2ccccc12)OCc1ccccc1 | 48 | · | · | 61* | 4 | ·
NC(N)=Nc1nc(C2COc3ccccc3O2)cs1 (stereo not given) | 51 | -1 | -4 | · | 53* | 7
Cc1ccn2cc(-c3ccc4c(c3)NC(=O)CO4)nc2c1 | 103* | 1 | -10 | · | 16 | 28
Cc1cc(C(=O)COC(=O)c2ccc(O)cc2)c(C)n1-c1ccccc1F | 10 | -8 | -14 | · | -1 | -11
O=C(/C=C/Nc1cccc(O)c1)c1ccccc1 | 4 | -4 | 2 | -7 | 48* | 11
C[C@@H](NC(=O)C[C@@H]1C[C@H]2c3cc(NC(=O)NC4CCCC4)ccc3O[C@H]2[C@@H](CO)O1)c1ccccc1 | · | · | · | -4 | · | ·
CC(C)CC#Cc1cnc2c(c1)C(=O)N([C@@H](C)CO)C[C@@H](C)[C@H](CN(C)Cc1ccccn1)O2 | · | · | · | -1 | · | ·
CCc1ccc(C(=O)/C=C/c2cnn(C)c2C)s1 | · | -3 | -10 | 55* | 23 | -4
C[C@@H]1CN([C@H](C)CO)C(=O)c2cc(-c3ccc(C#N)cc3)cnc2O[C@H]1CN(C)Cc1cncnc1 | · | · | · | -4 | · | ·
COc1ccccc1N1CCN(/N=C/c2cccc(OC)c2O)CC1 | 75 | -1 | -7 | · | 44* | 32
COc1ccc(NC(=O)N(C)C[C@@H]2OCCCC[C@@H](C)Oc3ccc(NS(=O)(=O)c4ccc(C)cc4)cc3C(=O)N([C@@H](C)CO)C[C@@H]2C)cc1 | · | · | · | -3 | · | ·
Cc1cccc(NC(=O)COc2ccccc2)c1 | 62 | 7 | 0 | 12 | 4 | 16
CCOc1cc(/C=C/c2nc3ccccc3c(=O)[nH]2)ccc1O | 78 | 0 | -4 | 71* | 8 | 1
COc1ccc(NC(=O)N(C)C[C@@H]2Oc3ccc(NC(=O)Nc4ccc5c(c4)OCO5)cc3CC(=O)N([C@@H](C)CO)C[C@H]2C)cc1 | · | · | · | 9 | · | ·
CO[C@@H]1CN(C)C(=O)c2cc(NC(C)=O)ccc2OC[C@H](C)N(Cc2cc(F)ccc2F)C[C@@H]1C | · | · | · | 3 | · | ·
CC(=O)Nc1ccc2c(c1)ncn2-c1ccc(C)cc1 | 39 | 1 | -17 | · | 43* | 8
O=C(C[C@H]1CC[C@H](NC(=O)c2ccc(F)cc2)[C@@H](CO)O1)NCc1ccncn1 | · | · | · | -9 | · | ·
C[C@@H]1CN([C@@H](C)CO)C(=O)c2cccc(NS(=O)(=O)c3cn(C)cn3)c2O[C@@H]1CN(C)C(=O)Nc1ccc(C(F)(F)F)cc1 | · | · | · | 9 | · | ·
Cc1nc(NC(=S)NC(=O)COc2ccc(Cl)cc2)ccc1Br | -31 | 0 | 1 | · | 1 | 13
Cc1cc(N)n2nc(C)c(-c3ccccc3)c2n1 | -1 | · | · | 3 | 6 | 60*
Cc1ccc(O)c(CNc2cccc(C)n2)c1 | 8 | -5 | -8 | 15 | 1 | 3
COCC#Cc1cnc2c(c1)C(=O)N([C@@H](C)CO)C[C@H](C)[C@H](CN(C)S(=O)(=O)c1cn(C)cn1)O2 | · | · | · | -5 | · | ·
CC1SCC(=NOCc2ccccc2)CS1 (stereo not given) | · | -1 | -2 | · | 48* | 25
C[C@H](CO)N1C[C@H](C)[C@@H](CN(C)C)Oc2cc(-c3cccc(C(=O)N(C)C)c3)ccc2S1(=O)=O | · | · | · | -8 | · | ·
N#CCC(=O)N/N=C\c1cc(Br)ccc1OC/C=C/c1ccccc1 | 93* | 2 | -2 | 22 | ? | 23
SMILES | MITF act | APOBEC3A inh | APOBEC3G inh | esBAF inh | Wnt bcat act | PHOSPHO1 block
C=CCn1c(C)cc(C(=O)CSc2n[nH]c(N)n2)c1C | 11 | -6 | -10 | 12 | 12 | 62*
Fc1ccc(OCc2nnc(-c3ccccc3Br)o2)c(Cl)c1 | ? | -4 | -12 | 67* | 4 | 30
O=C(N/N=C/c1c[nH]c2ccccc12)c1sc2ccccc2c1Cl | 38 | 4 | -1 | 60* | · | -3
COCCNc1oc(-c2ccc(C)cc2)nc1C#N | 66 | -2 | 1 | 65* | · | 3
Cc1ccc(S(=O)(=O)N(C)C[C@H]2Oc3c(NC(=O)Nc4c(C)noc4C)cccc3C(=O)N([C@@H](C)CO)C[C@@H]2C)cc1 | · | · | · | 3 | · | ·
C[C@@H]1CCCCO[C@H](CN(C)Cc2ccc(C(F)(F)F)cc2)[C@H](C)CN([C@H](C)CO)C(=O)c2cc(NC(=O)CCC(F)(F)F)ccc2O1 | · | · | · | -2 | · | ·
Cc1ccc(C)c(C(=O)CSc2nnnn2C(C)C)c1 | 45 | -3 | -2 | 51* | · | 14
COc1ccc(NC(=O)COc2ccccc2)c(OC)c1 | 63 | -1 | -4 | 51* | -3 | -21
C[C@H](CO)N1C[C@H](C)[C@H](CN(C)Cc2ccccc2)Oc2ncc(-c3ccccc3F)cc2C1=O | · | · | · | 0 | · | ·
CCC(=O)Nc1ccc2c(c1)OC[C@@H](C)N(C(=O)CN1CCOCC1)C[C@@H](C)[C@H](OC)CN(C)C2=O | · | · | · | 2 | · | ·
Cn1cc(-c2coc3c(C(=O)NCc4ccco4)cccc23)cn1 | · | · | · | 72* | · | ·
COc1cccc(S(=O)(=O)N[C@H]2CC[C@H](CC(=O)NC3Cc4ccccc4C3)O[C@H]2CO)c1 | · | · | · | -5 | · | ·
N#Cc1nc(-c2ccc(Cl)cc2)oc1NCc1ccco1 | 70 | -1 | -2 | 52* | 38* | -4
CCCC(=O)Nc1ccc2nn(-c3ccc(OC)cc3)nc2c1 | 76 | -1 | 1 | 50* | -1 | 8
S=C(NCc1ccccn1)Nc1ccc(Cl)cc1Cl | 28 | 0 | 0 | 49* | · | 13
Cc1ccc(S(=O)(=O)/N=C2/C=C(Sc3ncn[nH]3)C(=O)c3ccccc32)cc1 | -91 | · | · | -14 | · | 73*
O=C(COc1ccc(Cl)cc1)Nc1cccc(-c2ccc(N3CCOCC3)nn2)c1 | 71 | -4 | -9 | -38 | 30 | ·
C=CCNc1nc(-c2cccs2)c(CC(=O)O)s1 | 3 | 4 | -4 | 5 | 2 | 5
O=C(NC1CCC1)[C@@H]1[C@@H](CO)[C@@H]2Cn3c(ccc(C4=CCCC4)c3=O)[C@H]1N2C(=O)c1ccccc1 | · | · | · | -5 | · | ·
O=C1c2ccccc2S(=O)(=O)N1CC1CC(c2ccc(Cl)cc2)=NO1 (stereo not given) | 32 | 0 | -7 | · | 46* | 4
O=C(NCCCn1cccn1)c1cc(COc2ccccc2)on1 | · | · | · | 82* | ? | ·
COc1cccc(S(=O)(=O)N2C[C@H](O)COC[C@H]3O[C@H](CC(=O)N4CCN(C)CC4)CC[C@@H]32)c1 | · | · | · | 3 | · | ·
CNC[C@H]1Oc2cc(C#CCC(C)C)ccc2S(=O)(=O)N([C@@H](C)CO)C[C@@H]1C | · | · | · | -1 | · | ·
C[C@@H]1CN([C@H](C)CO)C(=O)c2cc(NC(=O)Cc3cn(C)c4ccccc34)ccc2O[C@@H]1CN(C)Cc1ccc2c(c1)OCO2 | · | · | · | 3 | · | ·
Cc1cc(=O)oc2cc(OCc3c(F)cccc3Cl)ccc12 | · | · | · | · | 42* | ·
CO[C@H]1CN(C)C(=O)c2ccc(NC(=O)NC(C)C)cc2OC[C@@H](C)N(C)C[C@H]1C | · | · | · | 1 | · | ·
